Assay [1] has as its target Tyrosine-protein kinase Yes (Homo sapiens) (UniProt P07947). Nature of the assay: qHTS for small molecule inhibitors of Yes1 kinase: Primary Screen (AID 686947). Also: potency is read from the fitted curve at half-maximal effect; nearly all actives have a fitted effect of over 60% in size. To be noted: Yes1 kinase biochemical qHTS inhibition; series mostly up to 76.9 µM. In a few lines: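 Yes1 (4 nM) preincubated 20 min with compound, then 60 min room-temperature reaction with 0.1 mM ATP and 0.3 mg/mL poly(E4Y) in pH 7.5 Tris, 10 mM MgCl2. ADP measured by ADP-Glo luminescence, normalised to enzyme/no-enzyme controls.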

Assay [2] is described as follows: qHTS for small molecule inhibitors of Yes1 kinase: Counter Assay (AID 686950).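 Also: no kinase present so only ADP-Glo detection of a fixed ADP amount is tested; luminescence from ADP-Glo reporting ADP in a fixed ATP and ADP mixture; 0% = DMSO wells with ATP plus ADP and -100% = ATP-only wells without ADP.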 Conditions: series mostly up to 76.9 µM. An outline of the steps:
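Luminescence read-out from ADP-Glo quantifies a fixed ADP amount (0.02 mM ADP with 0.08 mM ATP) after 60 min at room temperature; signal is normalized between DMSO wells with ATP/ADP and with 0.1 mM ATP alone.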
For orientation: In qHTS, concentration-response curves come from the screen itself.

The nature of assay [3]: qHTS profiling of the MIPE4 collection as inhibitors of Plasmodium falciparum (HB3) proliferation (AID 743347; call rule not given here;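 also: plate controls were DMSO vehicle wells for no effect and artemisinin wells for full effect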). Conditions: P. falciparum HB3 in erythrocytes, SYBR Green DNA, 72 h; at 28.5 µM (top of the series). In a few lines: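 Erythrocytes infected with P. falciparum (0.3% parasitemia, 2.5% hematocrit) incubated with compounds 72 h at 37 C, 5% CO2. Lysis with saponin/Triton buffer containing SYBR Green I, overnight at room temperature in the dark; DNA fluorescence (485/535 nm) normalised to 0.29 uM artemisinin and DMSO.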

Assay [4] deals with Pyruvate kinase PKM (Homo sapiens) (UniProt P14618). Nature of the assay: qHTS Assay for Inhibitors of Human Muscle Pyruvate Kinase (AID 958). To be noted: purified human PKM enzyme activity. In a few lines: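 ATP production by PKM2 detected via luciferase luminescence after 1 h room-temperature reaction (0.1 nM enzyme, PEP at Km 0.5 mM, ADP 0.1 mM, pH 7.2 imidazole buffer). Inhibition scaled to no-enzyme control; activation referenced to 0.3 nM enzyme wells.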

The target of assay [5] is Pyruvate kinase (Leishmania mexicana) (UniProt Q27686). In words: qHTS Validation Assay for Activators of Leishmania Mexicana Pyruvate Kinase (AID 959). To be noted: purified L. mexicana pyruvate kinase, enzyme activity; series mostly up to 57.5 µM. In a few lines:
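LmPYK E451W 0.2 nM; 0.5 mM PEP, 0.1 mM ADP, 7 mM MgCl2, 50 mM KCl, imidazole pH 7.2, 0.01% Tween 20, 0.05% BSA; 1 h RT; PKLight luminescence; DMSO-normalized.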

Assay [6] in a line: qHTS for Inhibitors of the vitamin D receptor (VDR): Hit Validation using a Texas Red Assay (AID 602201). Also: potency is read from the fitted curve at half-maximal effect. Conditions: VDR coregulator binding, Texas Red fluorescence polarization; agonist-bound VDR ligand-binding domain. An outline of the steps:
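After a 2-hour room-temperature incubation, polarization of Texas-Red emission was read (Ex 595 nm/Em 615 nm). Final mix contained 7 nM Texas Red, 1.5 uM VDR-LBD and LG19078.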

The source of these data is PubChem BioAssay (NCATS).

Inconclusive results are not listed. Activity calls are given as the source filed them. Unless noted, calls follow the shape of the dose curve; as a rule, active = well fitted curve in the direction sought with a large enough effect; inconclusive = small, poorly fitted or top-dose-only effect, or another doubt; inactive = no such curve, though single readings can be large; an effect the other way counts as inactive or inconclusive.

Pyruvate kinase PKM (Homo sapiens), sequence (P14618 whole entry, looked up): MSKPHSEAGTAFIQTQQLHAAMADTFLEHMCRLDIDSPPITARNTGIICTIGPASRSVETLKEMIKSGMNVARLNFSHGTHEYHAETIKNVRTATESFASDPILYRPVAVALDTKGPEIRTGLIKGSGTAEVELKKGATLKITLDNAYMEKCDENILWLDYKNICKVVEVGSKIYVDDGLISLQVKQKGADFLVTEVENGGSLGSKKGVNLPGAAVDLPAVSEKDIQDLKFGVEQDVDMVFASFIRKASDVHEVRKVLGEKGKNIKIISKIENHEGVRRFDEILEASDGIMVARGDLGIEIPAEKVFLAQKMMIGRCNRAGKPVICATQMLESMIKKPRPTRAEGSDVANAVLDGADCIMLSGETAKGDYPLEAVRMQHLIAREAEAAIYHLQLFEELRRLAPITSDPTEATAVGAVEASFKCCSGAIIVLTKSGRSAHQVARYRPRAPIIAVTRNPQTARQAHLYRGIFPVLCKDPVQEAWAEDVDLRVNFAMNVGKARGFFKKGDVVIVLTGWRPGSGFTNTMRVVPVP
Tyrosine-protein kinase Yes (Homo sapiens), sequence (P07947 whole entry, looked up): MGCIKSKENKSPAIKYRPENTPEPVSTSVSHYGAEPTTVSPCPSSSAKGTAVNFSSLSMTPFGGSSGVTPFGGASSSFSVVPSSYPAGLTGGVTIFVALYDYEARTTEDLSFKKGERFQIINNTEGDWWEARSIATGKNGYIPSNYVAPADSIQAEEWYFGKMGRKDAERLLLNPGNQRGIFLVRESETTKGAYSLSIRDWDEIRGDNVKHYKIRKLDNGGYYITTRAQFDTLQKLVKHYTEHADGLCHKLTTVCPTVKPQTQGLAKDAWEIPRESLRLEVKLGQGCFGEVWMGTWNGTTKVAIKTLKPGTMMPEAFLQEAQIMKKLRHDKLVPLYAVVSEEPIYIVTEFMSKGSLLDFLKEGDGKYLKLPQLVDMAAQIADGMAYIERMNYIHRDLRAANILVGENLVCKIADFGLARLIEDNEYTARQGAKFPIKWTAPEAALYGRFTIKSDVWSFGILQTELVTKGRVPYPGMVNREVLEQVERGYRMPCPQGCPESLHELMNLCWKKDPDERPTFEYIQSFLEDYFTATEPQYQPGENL
Pyruvate kinase (Leishmania mexicana), sequence (Q27686 2-499 E452W): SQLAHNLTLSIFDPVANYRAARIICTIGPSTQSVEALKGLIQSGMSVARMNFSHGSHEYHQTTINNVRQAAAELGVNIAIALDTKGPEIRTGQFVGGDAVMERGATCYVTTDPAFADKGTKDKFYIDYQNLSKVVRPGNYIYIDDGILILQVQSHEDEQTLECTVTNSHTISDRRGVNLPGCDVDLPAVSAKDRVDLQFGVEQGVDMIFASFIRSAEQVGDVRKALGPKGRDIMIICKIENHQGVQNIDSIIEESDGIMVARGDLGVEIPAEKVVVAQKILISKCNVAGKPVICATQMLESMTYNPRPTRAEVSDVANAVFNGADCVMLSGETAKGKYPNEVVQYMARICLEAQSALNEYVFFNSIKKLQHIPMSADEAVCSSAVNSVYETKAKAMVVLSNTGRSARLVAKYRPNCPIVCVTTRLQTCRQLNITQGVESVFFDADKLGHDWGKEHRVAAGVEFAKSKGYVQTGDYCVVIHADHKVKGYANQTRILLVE

Turning to `Fc1ccc(-c2nc3n(c2-c2ccncc2)CCS3)cc1`, in assay [1], the Potency was 0.519 µM (active). For the same molecule, the outcome in assay [2] was inactive. Molecule `CN[C@@H]1[C@H](O)[C@H](O[C@@H]2[C@H](O)[C@@H](O[C@H]3O[C@H]([C@@H](C)NC)CC[C@H]3N)[C@@H](N)C[C@H]2N)OC[C@]1(C)O` registered a growth, % of control in assay [3] of 107%. As for `Cc1cccc(/C=C\c2ccccc2)n1`, the Potency in assay [4] was 15.8 µM (active). For the same molecule, the Potency result in assay [5] was “inactive”.

Consider `O=C1c2ccccc2CC[C@H]1CNCCc1ccc(O)cc1`, for which the Potency in assay [6] is 25.1 µM (active).
